Experimental data as given in PubChem BioAssay AID651820 (National Center for Advancing Translational Sciences (NCATS), 2012).
Screen size: about 340,000 compounds; about 12,000 (3.5%) were called active. Not shown: some 18% with an inconclusive outcome. This excerpt belongs to a sample that is enriched for actives. A number with no mark means an inactive call. Calls follow the shape of the dose curve; as a rule, active = well fitted inhibition curve with a large enough effect; inconclusive = small, poorly fitted or top-dose-only effect, or another doubt; inactive = no such curve, though single readings can be large or run the other way.

assay: qHTS Assay for Inhibitors of Hepatitis C Virus (HCV); details: Huh7.5.1 HCVcc-Cre infection, luciferase reporter, 44 h; series mostly up to 41.8 µM; activity change, negative = inhibition: at the top concentration
Text: Hepatitis C virus (HCV) infects about 200 million people in the world. Many infected people progress to chronic liver disease including cirrhosis with a risk of developing liver cancer. To date, there is no effective vaccine for hepatitis C. Current therapy based on interferon is only effective in about half of the patients and is associated with significant adverse effects. The fraction of people with HCV who can complete a successful treatment is estimated to be no more than 10 percent. Recent development of direct-acting antivirals against HCV, such as protease and polymerase inhibitors, is promising but still requires combination with peginterferon and ribavirin for maximal efficacy. In addition, these agents are associated with high rate of resistance and many have significant side effects. Due to the lack of a culture system for infectious HCV, the search for new HCV drugs has been greatly hampered. […] High-throughput screening (HTS) with an infectious HCV system would cover the complete spectrum of potentially druggable targets in all stages of HCV lifecycle, and would have more biological relevance than other cell-based assays. Moreover, targeting several key processes in the viral life cycle may not only increase antiviral efficacy; more importantly, it may also reduce the capacity of the virus to develop resistance to the compound. The goal of this project is to identify novel HCV inhibitors as new therapies for hepatitis C, using a highly sensitive and specific assay platform which is based on a HCV infectious cell culture system established in the laboratory and adapted for high-throughput HCV drug screen. NIH Chemical Genomics Center [NCGC] NIH Molecular Libraries Probe Centers Network [MLPCN] MLPCN Grant: MH095511 Assay Submitter (PI): Jake Liang, NIDDK
The assay will start with plating 1,000 cells/well in 3 µL volume and culture for 4 h. Then 23 nL of compounds from the library collection will be added to each well, followed by adding 2.5 µL of HCVcc-Cre virus (~ 0.5 moi) and further cultured for 44 h before the luciferase assay. A volume of 4.5 µL luciferase substrates will be added to each well and the plates will be incubated at room temperature for 15 min. and then read for 15 sec. for the luciferase activity
% is scaled to controls: 0 for no effect and ±100 for the full control effect.

Structure (SMILES) | activity change, negative = inhibition | Potency
Brc1ccc(OCCn2ccnc2)cc1 | 18.5% | 
Cc1cc(N2CCOCC2)nc(-c2ccc(Br)cc2)n1 |  | 10 µM (active)
Cc1cccc(C(=O)OCC(=O)NC(C)C2CC3CCC2C3)c1O (centres undefined) | -4.42% | 
CCOC(=O)CC1COCCN1C(=O)c1cc(COc2ccc(F)c(F)c2)on1 (centres undefined) | -11.4% | 
Cc1ccc(S(=O)(=O)NC(=O)Nc2nc(-c3ccc(F)c(F)c3)cs2)cc1 | -7.66% | 
CC(=O)c1cc(CN2CCC(n3nccc3NC(=O)c3ccccc3Cl)CC2)cs1 | 2.88% | 
CC(NC(=O)c1ccccc1)C(=O)Nc1ccccc1 (centres undefined) | 22.1% | 
C[C@@H]1CN([C@H](C)CO)C(=O)c2cc(NC(=O)NC3CCCCC3)ccc2O[C@H]1CN(C)S(C)(=O)=O | 0.0101% | 
CCOC(=O)CC1(NC(=O)c2cc(COc3cncc(Cl)c3)on2)CCCCC1 |  | 10 µM (active)
CN(C(=O)c1cccc(NC(=O)Cc2cccc(NC(=O)C3CCCN(C(=O)C4CC4)C3)c2)c1)C1CCC1 (centres undefined) | -22.6% [at 8.37 µM] | 
C/C(=N/OC(=O)c1c(-c2c(F)cccc2Cl)noc1C)c1cnccn1 | 0.663% | 
CC(C)Sc1nc(N)nc2c1ncn2C1OC(CO)C(O)C1O (centres undefined) | 5.19% | 
COc1ccc(Sc2nc(-c3ccccc3)ncc2OC)cc1 | -21.6% | 
COc1ccc(CC(=O)Nc2ccccc2NC(=O)c2ccco2)cc1OC | -1.79% | 
COc1ccc(CCN(C)C(=O)C2CCCN(Cc3ccc(OC)c(OC)c3)C2)cc1OC (centres undefined) | 2.61% | 
COc1cc(-c2n[nH]c(=S)n2Cc2ccccc2)cc(OC)c1OC | 26.4% | 
O=C(CNc1ccccc1N1CCCC1=O)Nc1cc(Cl)ccc1-n1cncn1 | 0.824% | 
CC1(C)O[C@@H]2[C@H](O1)[C@@H](COS(=O)(=O)O)O[C@H]2n1cnc2c(=O)[nH]cnc21 | -18% | 
CCOc1ccc(-c2nc(N)ncc2-c2ccccc2OC)c(O)c1 | -9.58% | 
COc1ccc(NC(=O)Nc2ccc3c(c2)C(=O)N([C@H](C)CO)C[C@H](C)[C@@H](CN(C)C(=O)Nc2ccc4c(c2)OCO4)O3)cc1 | -11.7% | 
CCCn1c2ccccc2c2cnn(CC(=O)NCCCN3CCCCC3CC)c(=O)c21 (centres undefined) |  | 11.2 µM (active)
O=c1[nH]c(-c2cccs2)nc2ccccc12 | -0.761% | 
O=C(COC(=O)Cn1[nH]c(=O)c2ccccc2c1=O)Nc1ncc(Cl)cc1Cl | 2.09% | 

Structure (SMILES) | activity change, negative = inhibition | Potency
Cn1c(=O)n(CCc2ccccc2)c(=O)c2c1nc1n2CCCN1c1ccccc1 | -15.1% | 
CN(CCc1ccccc1)C(=O)c1cccc(NC(=O)Cc2cccc(NC(=O)C3CCCN(C(=O)C4CCC4)C3)c2)c1 (centres undefined) |  | 10 µM (active)
Cc1cccc(-n2ncc(Cl)c(Cl)c2=O)c1 |  | 11.2 µM (active)
Cc1cc(Oc2ccc(Cl)cc2)nc(SCC(=O)c2ccccc2)n1 | -9.04% | 
O=[N+]([O-])c1ccc(N=NNc2ccc([N+](=O)[O-])cc2)cc1 | 1.27% | 
O=C(NCCCN1CCOCC1)c1cc(-c2ccc(Cl)cc2)on1 |  | 11.2 µM (active)
CCOCCCNc1nc(-c2ccccc2)nc2ccccc12 | -23.1% | 
Cc1ccc(CSc2nc3[nH]ncc3c(=O)[nH]2)cc1 | -3.65% | 
CC(C)CN1CC(C)C(=O)N(c2ccccc2)C1=S (centres undefined) | 2.15% | 
CCN(CC)S(=O)(=O)c1ccc(OC)c(NC(=O)CCc2c(C)noc2C)c1 | -29.5% | 
Cc1ccc(/C=C/C(=O)OCC(=O)Nc2cccnc2Cl)cc1 | -7.92% | 
Cc1cc(OCC(=O)NC2CCN(C)CC2)ccc1[N+](=O)[O-] | 0.975% | 
CCNC(=S)N(CCc1c(C)[nH]c2ccc(C)cc12)Cc1ccco1 | 1.39% [at 8.37 µM] | 
CN(c1ccccc1)S(=O)(=O)c1cc(C(=O)N2CCN(c3ncccn3)CC2)ccc1Cl | -24.9% | 
COc1ccccc1C(=O)NCCC(=O)NCC(c1ccco1)N1CCCCC1 (centres undefined) | 32.7% | 
O=C(COC(=O)c1ccc(Br)o1)NC12CC3CC(CC(C3)C1)C2 | 7% | 
CCC1CCCCN1C(=S)NC(=O)c1ccco1 (centres undefined) | 20.7% | 
CS(=O)(=O)N1CCN(c2ccc(C(=O)NC3C4CC5CC(C4)CC3C5)cc2[N+](=O)[O-])CC1 (centres undefined) |  | 11.2 µM (active)
CCCn1nnc2sc3c(c2c1=O)CCC(C)C3 (centres undefined) | 0.285% | 
CC(=O)Nc1ccc(S(=O)(=O)Oc2ccc(Br)cc2C(=S)N2CCOCC2)cc1 | -17.6% | 
Cc1cccn2c(=O)c3cc(C#N)c(=NC(=O)c4cccnc4)n(CC4CCCO4)c3nc12 (centres undefined) | 2.8% | 
c1ccc(Cc2ccc(OCCn3ccnc3)cc2)cc1 |  | 12.6 µM (active)
CCc1cccc(NC(=S)N(CCN(C)C)C2CCN(C(C)C)CC2)c1 |  | 8.91 µM (active)

Structure (SMILES) | activity change, negative = inhibition | Potency
O=C(CN1C(=O)NC(Cc2c[nH]c3ccccc23)C1=O)Nc1ccccc1C(F)(F)F (centres undefined) | 10.9% | 
COc1cc(/C=C/C(=O)OCC(=O)NC2CC2)cc(OC)c1OC | -13.3% | 
CCOC(=O)C1=C(c2ccccc2)NC(=O)NC1c1cc(OC)c(OC)cc1OC (centres undefined) | 20.3% | 
COc1ccc(C(=O)NC2=NCCS2)c(OC)c1 | -19.4% | 
Nc1ccc2c(c1)C(O)c1ccc(Cl)cc1-2 (centres undefined) | -6.9% | 
COC(=O)c1cc(C(=O)CSc2nc(C)cc(C)n2)ccc1O | 8.38% | 
O=C(/C=C/c1ccc([N+](=O)[O-])o1)NNC(=O)c1ccc(F)cc1 |  | 14.1 µM (active)
O=c1oc(-c2ccco2)nc2sc3c(c12)CCCCC3 | 0.369% | 
COc1cc(OC)c(C(=O)NNC(=O)c2ccc(NS(=O)(=O)c3cccs3)cc2)cc1OC | -11.4% | 
COc1cc2[nH]c(O)c(C=O)c2cc1OC | 7.9% | 
COCCN(C(=O)CC1CCCCC1)c1c(N)n(CC(C)C)c(=O)[nH]c1=O | 2.89% | 
Oc1ccc(/C=N/Nc2nc(-c3ccccc3F)nc3ccccc23)c(O)c1 |  | 11.2 µM (active)
CC(=O)NCCc1nc2cc(NC(=O)c3ccccc3)ccc2n1C | 10.2% | 
O=C(CSc1nc(Nc2ccccc2)nc(N2CCOCC2)n1)Nc1cc(Cl)ccc1O |  | 10 µM (active)
COc1ccc(COC(=O)c2n[nH]c3ccccc23)cc1F | -17.8% | 
CCn1nc(C(=O)Nc2ccc(N3CCOCC3)cc2)c2ccccc2c1=O | -5.96% | 
O=C1OC[C@@H]2CCCN2C(=O)[C@H](CC(=O)N(CCO)Cc2ccccc2)C/C=C\CC[C@@H]1Cc1ccc(F)cc1 | 6.22% | 
COc1cccc(CC(=O)OCC(=O)NCc2ccc3c(c2)OCO3)c1 | 15.7% | 
CC(Nc1nc(C(F)(F)F)nc2ccccc12)c1cccs1 (centres undefined) |  | 10 µM (active)
c1cnc(Nc2nc(-c3ccc4ccccc4c3)cs2)nc1 | -8.89% | 
CC(C)CC[n+]1ccn(C2=C([O-])c3ccccc3C(=O)/C2=N\S(=O)(=O)c2ccccc2)c1 |  | 10 µM (active)
CC(C)(C)OC(=O)C[C@@H]1C/C=C\C[C@@H](CC(=O)N[C@H](CO)Cc2ccccc2)C(=O)NCCOC1=O | -14.5% | 
CCN1CCN(C(=O)CSc2ccc(C)cc2)CC1 | 11% | 
